Data: the supplement of paper PMC3334620
The full ranking holds about 33,000 sequences; the median of “E-score (-0.5 to 0.5)” is about -0.011, and the highest 2% start at about 0.28. Shown is part of a subset that was picked to be rich in the highest values.

Biological target: T1, Gcr1 (UniProt P07261)
T1 sequence: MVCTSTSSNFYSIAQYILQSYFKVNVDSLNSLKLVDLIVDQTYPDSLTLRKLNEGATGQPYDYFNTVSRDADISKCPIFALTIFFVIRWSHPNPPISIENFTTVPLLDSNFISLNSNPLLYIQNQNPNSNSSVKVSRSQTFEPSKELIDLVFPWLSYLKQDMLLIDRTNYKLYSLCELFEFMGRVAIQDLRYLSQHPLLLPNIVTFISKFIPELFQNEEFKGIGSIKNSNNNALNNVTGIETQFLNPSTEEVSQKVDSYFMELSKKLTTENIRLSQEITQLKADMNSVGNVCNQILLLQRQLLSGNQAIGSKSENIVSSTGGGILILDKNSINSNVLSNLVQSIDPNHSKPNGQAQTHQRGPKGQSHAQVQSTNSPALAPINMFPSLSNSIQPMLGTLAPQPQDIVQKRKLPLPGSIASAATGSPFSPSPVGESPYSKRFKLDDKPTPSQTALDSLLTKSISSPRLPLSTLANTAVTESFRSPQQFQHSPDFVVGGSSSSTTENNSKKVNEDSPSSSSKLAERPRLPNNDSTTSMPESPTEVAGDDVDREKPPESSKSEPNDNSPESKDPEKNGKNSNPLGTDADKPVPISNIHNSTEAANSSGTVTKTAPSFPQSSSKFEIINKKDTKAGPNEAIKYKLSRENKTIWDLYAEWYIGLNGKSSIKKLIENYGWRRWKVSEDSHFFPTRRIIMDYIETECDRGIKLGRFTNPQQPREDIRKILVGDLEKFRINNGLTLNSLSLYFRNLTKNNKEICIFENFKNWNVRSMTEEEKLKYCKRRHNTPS
Assay: PBM E-score (8-mer binding enrichment) (E-score (-0.5 to 0.5)); higher = stronger / more preferred TF binding
Conditions: protein concentration: 100 nM; construct: GST-full length
Protocol: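 Universal 'all 10-mer' protein binding microarrays (Agilent AMADID 015681) probed with GST-tagged S. cerevisiae TFs (full-length or DBD) made by in vitro transcription/translation (PURExpress), about 100-200 nM. Bound TF was detected with fluorescent anti-GST. Each ungapped 8-mer (which stands for itself and its reverse complement) is scored by the PBM enrichment score (E-score), a modified Wilcoxon-Mann-Whitney statistic from -0.5 to +0.5, computed with the Universal PBM Analysis Suite. Scale: above 0.35 generally sequence-specific binding.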

| Sequence | PBM E-score |
| --- | --- |
| AAGCAAAA | -0.075 |
| GAGGACGC | 0.289 |
| CGTGGTGC | -0.0202 |
| AGGGTTCG | -0.0648 |
| GCATCTAA | 0.303 |
| GCAGGCGA | -0.0907 |
| CCCACTAA | 0.241 |
| AACAGTGC | -0.142 |
| GCCAGCTA | -0.135 |
| ATGGATGA | -0.0514 |
| ACCCTCCG | -0.333 |
| CGGCGCCG | 0.113 |
| ACACGAAT | 0.319 |
| ACCGGGCT | 0.113 |
| ACCTATAT | 0.194 |
| CGGTGCAC | -0.105 |
| GCGCCCGC | 0.315 |
| CGGTTCCA | 0.189 |
| CTGGCTTA | -0.159 |
| CAAGATTC | 0.122 |
| CAGGATCG | 0.154 |
| GGAATCTA | 0.357 |

| Sequence | PBM E-score |
| --- | --- |
| ACCACTCA | -0.067 |
| CAACTCAA | 0.0769 |
| ACACTTAG | -0.0488 |
| TACAAGAA | 0.379 |
| AGTAGAAG | 0.327 |
| CCGGCTGC | 0.314 |
| AAGAGGGG | 0.0114 |
| GAGCGCCC | 0.234 |
| CCCTCTCA | -0.131 |
| CCACTTGA | 0.138 |
| GAAAACCA | 0.084 |
| ACGCCCTA | 0.178 |
| CGCTAGGC | -0.216 |
| AGGCCTAA | -0.0235 |
| CCCGAGAC | 0.0132 |
| GATGAGAA | -0.138 |
| CCGGCATC | 0.38 |
| TCAGCTGA | -0.106 |
| ACGCGCCA | 0.196 |
| ACTGGAAG | 0.463 |
| GCGTCCTA | 0.43 |
| TACACAGA | -0.106 |

| Sequence | PBM E-score |
| --- | --- |
| CATAGGCA | 0.0323 |
| GCGGCGGA | 0.0513 |
| ATTCCAGC | 0.299 |
| CAAGTGGA | 0.181 |
| AACTGGCA | 0.0707 |
| ATCCACTA | 0.369 |
| GCCGGAAC | 0.247 |
| ATCAGCCG | -0.264 |
| AAGATATT | 0.125 |
| GAAAGGAA | 0.0552 |
| AGGGAGCA | -0.171 |
| GGGACCCA | 0.303 |
| GATTCCCA | 0.334 |
| AGTGGCTC | 0.218 |
| CGTTCATA | -0.0211 |
| CTCCAAGA | 0.0262 |
| AAGTTTGG | 0.179 |
| AATAGAGA | -0.0168 |
| GCTTCGTA | 0.329 |
| GCTGATCC | -0.0746 |
| AGAAGCTA | 0.338 |
| CATAGACG | 0.0886 |

| Sequence | PBM E-score |
| --- | --- |
| CCGGATTA | -0.0163 |
| TGCAACCA | 0.261 |
| ACTACTCG | 0.0127 |
| TAAGAAGA | 0.243 |
| ATAATGGA | 0.196 |
| AAGGTTCA | -0.179 |
| CTACCGTC | -0.0298 |
| TAGCGCCA | 0.181 |
| ACAGTCCT | -0.141 |
| ACCACTAG | 0.267 |
| ACGCTGCT | 0.34 |
| AAATCCAT | 0.129 |
| GCTGCCTA | 0.305 |
| ATCTGGAC | 0.133 |
| CCAAGGTC | -0.0561 |
| AGCAGCCA | 0.35 |
| ATCGTGGC | -0.103 |
| GCTTACCA | -0.193 |
| ATGCATCA | -0.0769 |
| AGACCCAT | -0.152 |
| ACTGGGTC | -0.0289 |
